Measurements: PubChem BioAssay (Tox21)
Values without a mark were called inactive. Calls come from the whole dose curve; as a rule, active = well fitted inhibition curve with a large enough effect in the repeat runs (not every such curve was filed as active); inconclusive = weak or mixed curves; inactive = flat fitted curve, though single readings scatter.

What follows are compounds tested against Thyrotropin-releasing hormone receptor (Homo sapiens) (UniProt P34981) (assay: qHTS assay to identify small molecule antagonists of the thyrotropin-releasing hormone receptor (TRHR) signaling pathway (AID 1346877)). Conditions: TRHR-HEK293, TRH-induced calcium fluorescence, antagonist mode; series mostly up to 51.3 µM; activity, negative = inhibition: at the top concentration.
Chain of Thyrotropin-releasing hormone receptor (Homo sapiens) (P34981 whole entry, looked up): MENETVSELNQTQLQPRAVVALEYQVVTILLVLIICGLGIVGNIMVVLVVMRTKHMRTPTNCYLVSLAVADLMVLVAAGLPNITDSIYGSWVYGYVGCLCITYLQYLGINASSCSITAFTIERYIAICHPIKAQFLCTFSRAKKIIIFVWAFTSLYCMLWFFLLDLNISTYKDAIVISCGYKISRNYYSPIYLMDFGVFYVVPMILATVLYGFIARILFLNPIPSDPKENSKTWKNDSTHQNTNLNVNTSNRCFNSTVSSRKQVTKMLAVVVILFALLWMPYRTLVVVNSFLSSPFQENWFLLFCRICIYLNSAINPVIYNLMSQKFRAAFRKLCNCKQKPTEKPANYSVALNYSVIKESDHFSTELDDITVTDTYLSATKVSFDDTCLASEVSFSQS
Summary of the method: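 Overnight-plated (18 h, 37 °C) HEK293 cells expressing TRHR were dye-loaded 2 h, treated with compound, then stimulated with TRH at 1 nM final. Fluorescence intensity was captured every second for 3 min.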
% is set by controls: 0 for no effect and ±100 for the full control effect.

| Structure (SMILES) | activity, negative = inhibition |
| --- | --- |
| CC1(C)OC[C@@H](COC(=O)CCc2ccc(OC[C@@H](O)CNCCNC(=O)N3CCOCC3)cc2)O1 | -3.66% [at 23.6 µM] |
| CCC(C(=O)NC(=O)NC(C)=O)c1ccccc1 (stereo unspecified) | 8.46% [at 23.6 µM] |
| CC(C)(N)C#N | -2.51% |
| O=C(c1ccccc1)C1(O)CCCCC1 | 1.9% |
| [O-][n+]1cccc(CO)c1 | -1.53% [at 23.6 µM] |
| CC(C)CC(C)(N)C#N (stereo unspecified) | -4.46% |
| C=CC(=O)OCCCl | -2.47% |
| CCNS(=O)(=O)c1ccc(C)cc1 | 3.55% |
| CC(=O)NC(=O)c1ccccc1O | 3.57% [at 23.6 µM] |
| OCCCCCO | 1.37% |
| O=C(CO)[C@@H](O)[C@H](O)[C@H](O)CO | -0.509% |
| C=CC(C)(CCC=C(C)C)OC(=O)CC (stereo unspecified) | 1.82% |
| CN(C)[C@@H]1C(=O)C(C(=O)NCN2CCCC2)=C(O)[C@@]2(O)C(=O)C3=C(O)c4c(O)cccc4[C@@](C)(O)C3C[C@@H]12 (stereo partly specified) | -2.46% [at 23.6 µM] |
| Clc1cc(Cl)cc(Cl)c1 | -0.204% |
| O=C1CCCCCCCCCCCCCCO1 | 3.22% |
| CCCO[Si](OCCC)(OCCC)OCCC | 1.97% |
| O=Cc1cccc(Br)c1 | 5.25% |
| C[N+](C)(CCOc1ccccc1)Cc1cccs1 | 3.1% [at 23.6 µM] |
| CN1CCC(=C2c3ccccc3CCc3cccnc32)CC1 | 4.42% [at 23.6 µM] |
| CC(=O)c1ccc2ccccc2c1 | 1.74% |
| c1ccc(Cc2ccccc2)cc1 | 1.64% |
| C=C(C)C(=O)OCC1CCCO1 (stereo unspecified) | 0% |
| CN(C)CCCN(C)CCCN(C)C | -3.09% |
| O=S(=O)(O)c1cc(O)c(O)c(S(=O)(=O)O)c1 | 12.7% |
| O=[N+]([O-])c1cncn1CCN1CCOCC1 | 5.7% [at 23.6 µM] |
| CCOC(=O)OC(C)OC1=C(C(=O)Nc2ccccn2)N(C)S(=O)(=O)c2ccccc21 (stereo unspecified) | -4.69% [at 23.6 µM] |
